Test results: article PMC7826789 (International Journal of Molecular Sciences, 2021)

In the case of `Nc1nccc(-c2c(-c3ccc(F)cc3)ncn2CCCN2CCOCC2)n1` [SB-216385], the Kinases covered (MAP2K4) is reported as “MAP2K4”.

`CN(C)C/C=C/C(=O)Nc1ccc(C(=O)Nc2cccc(Nc3ncc(Cl)c(-c4c[nH]c5ccccc45)n3)c2)cc1` [THZ1] was tested, and the Kinases covered (MAP3K11) was “MAP3K11”.

With `CCn1c(-c2nonc2N)nc2ccccc21` [SB-693162] the Kinases covered (MAP3K19) was “MAP3K19”.

In the case of `Cc1cccc(CC(=O)N2CCc3c2ccc(-c2cn(C)c4ncnc(N)c24)c3F)n1` [GSK2656157], the Kinases covered (MAP3K2) is reported as “MAP3K2”.

For `CC(C)(C)c1ccc(C(=O)Nc2cn3cc(-c4cccnc4)ccc3n2)cc1` [TPKI-58], the Kinases covered (MAP3K5) was “MAP3K5”.

In the case of `Cc1cc(-c2ccc3c(c2)CC[C@@H](N[C@@H](C)c2ccccc2)C3)cnc1N` [GW412617], the Kinases covered (MAP4K2) is reported as “MAP4K2”.

For `Cl.O=C1Nc2ccc(-c3cccnc3)cc2C1=Cc1cc(Br)c(O)c(Br)c1` [GW429374A], the Kinases covered (MAP4K4) was “MAP4K4”.

With `Cc1ccc(C(=O)NCC(N)=O)cc1-n1c(C)cc(OCc2ccc(F)cc2F)c(Br)c1=O` [PFE-PKIS 1] the Kinases covered (MAPK11) was “MAPK11”.

For `COCCNC(=O)c1ccc(-c2cc(C(=O)NC3CC3)cc(F)c2C)cc1` [GW868318], the Kinases covered (MAPK11) was “MAPK11”.
